The supplement of paper PMC8728848
The entries come from a sample that favours the strongest signals as a whole.

Experiments:
Test in all cases: glycan array binding signal (z-score within array); higher = stronger binding
Details in all cases: glycan notation: IUPAC condensed, linker removed
[1] = target: Fuc(a1-2)Gal(b1-3)GalNAc(b1-3)Gal(a1-4)Gal(b1-4)Glc
Method in brief: (§1)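 The binding signal is a Z-score computed within each array. Data were drawn from 3228 arrays in the Consortium for Functional Glycomics database, restricted to those with a known protein sequence. Scores were averaged over arrays of the same protein sequence at different concentrations or buffers, and over linkers, and negative values can be taken as non-binding.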

[2] = target: Fuc(a1-2)Gal(b1-3)GlcNAc(b1-3)[Gal(b1-4)GlcNAc(b1-6)]Gal(b1-4)Glc
Method in brief: as §1

[3] = target: Fuc(a1-2)Gal(b1-3)[Fuc(a1-4)]GlcNAc(b1-2)Man(a1-3)[Fuc(a1-2)Gal(b1-3)[Fuc(a1-4)]GlcNAc(b1-2)Man(a1-6)]Man(b1-4)GlcNAc(b1-4)[Fuc(a1-6)]GlcNAc(b1-4)[Fuc(a1-6)]GlcNAc
Method in brief: as §1

[4] = target: Fuc(a1-2)Gal(b1-4)GlcNAc(b1-3)GalNAc
Method in brief: as §1

[5] = target: Fuc(a1-2)Gal(b1-4)GlcNAc(b1-3)[Fuc(a1-2)Gal(b1-4)GlcNAc(b1-6)]GalNAc
Method in brief: as §1

[6] = target: Fuc(a1-2)Gal(b1-4)GlcNAc(b1-3)[Fuc(a1-3)[Gal(b1-4)]GlcNAc(b1-6)]Gal(b1-4)Glc
Method in brief: as §1

[7] = target: Fuc(a1-2)Gal(b1-4)[Fuc(a1-3)]GlcNAc
Method in brief: as §1

[8] = target: Fuc(a1-2)[Gal(a1-3)]Gal(b1-3)GlcNAc(b1-6)GalNAc
Method in brief: as §1

[9] = target: Fuc(a1-2)[Gal(a1-3)]Gal(b1-4)GlcNAc(b1-2)Man(a1-3)[Fuc(a1-2)[Gal(a1-3)]Gal(b1-4)GlcNAc(b1-2)Man(a1-6)]Man(b1-4)GlcNAc(b1-4)GlcNAc
Method in brief: as §1

[10] = target: Fuc(a1-2)[Gal(a1-4)]Gal(b1-4)GlcNAc
Method in brief: as §1

[11] = target: Fuc(a1-2)[GalNAc(a1-3)]Gal(b1-4)GlcNAc(b1-6)GalNAc
Method in brief: as §1

Gal(a1-3)Gal(b1-3)GlcNAc = target: Gal(a1-3)Gal(b1-3)GlcNAc
Method in brief: as §1

[12] = target: Gal(a1-3)Gal(b1-3)GlcNAc(b1-2)Man(a1-3)[Gal(a1-3)Gal(b1-3)GlcNAc(b1-2)Man(a1-6)]Man(b1-4)GlcNAc(b1-4)GlcNAc
Method in brief: as §1

[13] = target: Gal(a1-3)[Gal(a1-4)]Gal(b1-4)GlcNAc
Method in brief: as §1

Gal(a1-4)GlcNAc = target: Gal(a1-4)GlcNAc
Method in brief: as §1

[14] = target: Gal(b1-3)GlcNAc(b1-3)Gal(b1-4)GlcNAc(b1-6)[Gal(b1-3)GlcNAc(b1-3)]Gal(b1-4)Glc
Method in brief: as §1

[15] = target: Gal(b1-3)[Fuc(a1-4)]GlcNAc(b1-2)Man(a1-3)[Gal(b1-3)[Fuc(a1-4)]GlcNAc(b1-2)Man(a1-6)]Man(b1-4)GlcNAc(b1-4)[Fuc(a1-6)]GlcNAc
Method in brief: as §1

Gal(b1-4)Glc = target: Gal(b1-4)Glc
Method in brief: as §1

Gal(b1-4)Glc6S = target: Gal(b1-4)Glc6S
Method in brief: as §1

[16] = target: Gal(b1-4)GlcNAc(b1-3)Gal(b1-3)GlcNAc
Method in brief: as §1

[17] = target: Gal(b1-4)GlcNAc(b1-3)Gal(b1-4)GlcNAc(b1-2)[Gal(b1-4)GlcNAc(b1-3)Gal(b1-4)GlcNAc(b1-6)]Man(a1-6)[Gal(b1-4)GlcNAc(b1-3)Gal(b1-4)GlcNAc(b1-2)Man(a1-3)]Man(b1-4)GlcNAc(b1-4)[Fuc(a1-6)]GlcNAc
Method in brief: as §1

[18] = target: Gal(b1-4)GlcNAc(b1-3)Gal(b1-4)GlcNAc(b1-3)Gal(b1-4)GlcNAc(b1-3)Gal(b1-4)GlcNAc(b1-3)Gal(b1-4)GlcNAc(b1-3)Gal(b1-4)GlcNAc(b1-2)Man(a1-3)[Gal(b1-4)GlcNAc(b1-3)Gal(b1-4)GlcNAc(b1-3)Gal(b1-4)GlcNAc(b1-3)Gal(b1-4)GlcNAc(b1-3)Gal(b1-4)GlcNAc(b1-3)Gal(b1-4)GlcNAc(b1-2)Man(a1-6)]Man(b1-4)GlcNAc(b1-4)GlcNAc
Method in brief: as §1

[19] = target: Gal(b1-4)GlcNAc(b1-3)Gal(b1-4)GlcNAc(b1-3)GalNAc
Method in brief: as §1

[20] = target: Gal(b1-4)GlcNAc(b1-3)[Gal(b1-4)GlcNAc(b1-6)]Gal(b1-4)GlcNAc
Method in brief: as §1

Gal4S(b1-4)GlcNAc = target: Gal4S(b1-4)GlcNAc
Method in brief: as §1

Gal6S(b1-3)GlcNAc = target: Gal6S(b1-3)GlcNAc
Method in brief: as §1

B1: PX14375F-bfa-539-21-539 (Bacteroides fragilis) (protein)
chain: EDFLQKDPPSSPSQSVFWQKKSDFESALAGTYSVMYSGVFSQIMPCLDGLTDNAIVQHSEGTYGWAKTIAQGDLTPNQGGFVTDIYGNCYKGIARVHILMEQLDQYTGSDISADEKKFMLAQCKALRGYFYSWLYQCYKEVPVVTQSLDLNTMYQPKATRAEVLNRVMTDYDEAISELPDKLYSDSQTSGRFTVSAVKALKARILLFDAYDSNGKAISSKMEEVLTLLQSIKGYSLAARVRDNFISEKQLASPEIMFSVRFLRPNLTHSMDLYYGAWAVLDPTRNMVDAFECTDGKPWGESPLTVRPDESILYGNDDALKKAERAKMFMNRDRRLYESVNHSMMANFVDDGFKDEEVQVNESNNKGPTGFSALKYVQPTDVTPGYSTVSDADIVVLRYAHVLLMIAEAENEAHGATTTALNAINEVRTRSGQPAIEAGISQDDLRERIRNEWRIETCFEGLRYFQLKRWKLMDKRVNGVEDPAYPGYIKVYKPAFEFFPIPQSEIDKAGGVLKQDPAYE
glycan array binding signal (z-score) [1]: 1.21
glycan array binding signal (z-score) [2]: -0.583
glycan array binding signal (z-score) [3]: 0.238
glycan array binding signal (z-score) [4]: 0.334
glycan array binding signal (z-score) [5]: 0.212
glycan array binding signal (z-score) [6]: 0.539
glycan array binding signal (z-score) [7]: -0.409
glycan array binding signal (z-score) [8]: -0.329
glycan array binding signal (z-score) [9]: 6.22
glycan array binding signal (z-score) [10]: 2.7
glycan array binding signal (z-score) [11]: -0.169
glycan array binding signal (z-score) (Gal(a1-3)Gal(b1-3)GlcNAc): -0.042
glycan array binding signal (z-score) [12]: 2.35
glycan array binding signal (z-score) [13]: 3.97
glycan array binding signal (z-score) (Gal(a1-4)GlcNAc): -0.504
glycan array binding signal (z-score) [14]: -0.107
glycan array binding signal (z-score) [15]: 2.29
glycan array binding signal (z-score) (Gal(b1-4)Glc): -0.577
glycan array binding signal (z-score) (Gal(b1-4)Glc6S): 0.083
glycan array binding signal (z-score) [16]: -0.243
glycan array binding signal (z-score) [17]: 5.95
glycan array binding signal (z-score) [18]: 4.05
glycan array binding signal (z-score) [19]: 2.44
glycan array binding signal (z-score) [20]: 0.637
glycan array binding signal (z-score) (Gal4S(b1-4)GlcNAc): -0.679
glycan array binding signal (z-score) (Gal6S(b1-3)GlcNAc): -0.321
